A selection: hits, their analogues and other compounds. The true share with any hit is near 19%.
IL-1B inflam inh – blocks inflammasome-driven IL-1 beta release; THP-1 LPS/ATP IL-1B secretion, AlphaLISA, 16 h; active compounds read low; activity change, % at 57.5 µM; 360,000 tested, 4.7% active; in the data active = activity change below about -50%; inconclusive = mostly about -30% to -49%
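Secreted IL-1B measured by AlphaLISA bead assay after 16 h compound exposure of THP-1 cells; compounds (final up to 57.5 uM) added 1 h before LPS (250 ng/mL) and ATP (1.25 mM) stimulation; lower signal means less secretion.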
DT40 TDP1 no CPT – qHTS for Inhibitors of human tyrosyl-DNA phosphodiesterase 1 (TDP1): qHTS in cells in absence of CPT; DT40 Tdp1-/- hTDP1 cells, no CPT, ATP luminescence, 48 h; Potency, µM (titrated, usually from 46.2 µM), for the others: at the top dose activity change, negative = growth inhibition, hits mostly inhibitors; AID 686978, 2013; 420,000 tested, 15% active; note: potency is the fitted concentration of half-maximal effect; nearly all actives have a fitted effect of over 55% in size
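Cells were dispensed at 400 per well, compounds added by pin tool, plates incubated ≥48 hr at 37 °C, then CellTiter-Glo added for 30 min at room temperature before luminescence reading. Line: DT40 Tdp1-/- complemented with hTDP1; camptothecin omitted.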
HT1080-NT tox – kills 2HG-producing HT-1080-NT fibrosarcoma cells; HT-1080-NT fibrosarcoma viability, CellTiter-Glo ATP luminescence, 48 h; Potency, µM (highest dose often 46.1 µM), for the others: at the top dose activity, negative = less viability, usual class: cytotoxic; AID 686970; 360,000 tested, 1.6% active;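 note: NT is the 2HG producing partner of a matched IDH1 knockdown line; potency is the fitted concentration of half-maximal effect; 0% = DMSO-treated cells and -100% = media-only wells without cells; nearly all actives have a fitted effect of over 55% in size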
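A 48-hour cytotoxicity screen used HT-1080-NT cells plated 2 hours before compound delivery. ATP-based CellTiter-Glo luminescence measured viability, normalized to DMSO and no-cell controls.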
uPA surface inh – blocks generation of uPA at the cell surface | cell surface uPA generation assay, qHTS | Potency, µM (series often up to 38.3 µM), for inactives: top-dose activity change, negative = inhibition, most hits filed as inhibitors | 330,000 tested, 0.31% active; active = well fitted inhibition curve with a large enough effect; inconclusive = small, poorly fitted or top-dose-only effect; inactive = no such curve, though single readings can be large or run the other way; tested in mouse RAW 264.7 cells; note: potency is the fitted concentration of half-maximal effect; nearly all actives have a fitted effect of over 55% in size
HT1080 IDH1KD tx – toxicity to HT-1080 IDH1 knockdown cells (counter line); HT-1080 IDH1 knockdown viability, ATP luminescence, 48 h; Potency, µM (top dose mostly 46.1 µM), without a hit: at the top dose activity, negative = toxicity, usual class: cytotoxic; 360,000 tested, 2% active;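 note: potency is the fitted concentration of half-maximal effect; 0% = DMSO wells and -100% = cell-free medium wells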
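Using the IDH1-knockdown HT-1080 line run in the same batch and compound series as the NT line, viability after 48 h at 37 °C was determined by CellTiter-Glo luminescence and expressed as % activity.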
TDP1 cell CPT – growth inhibition of DT40 Tdp1-/-;hTDP1 cells with camptothecin (screen for TDP1 inhibitors) | 420,000 tested, 12% active | chicken DT40 Tdp1-/-;hTDP1 cells + 20 nM CPT, ATP luminescence, 48 h | AID 686979 | Potency, µM (doses to about 46.2 µM), for the others: at the top dose activity change, negative = growth inhibition, usual class: inhibitors; note: potency is the fitted concentration of half-maximal effect; nearly all actives have a fitted effect of over 55% in size
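Cell growth measured by CellTiter-Glo luminescence after a minimum 48 h, 37 C compound exposure with 20 nM CPT in Tdp1-knockout DT40 cells stably expressing hTDP1, seeded 400/well; qHTS titration format.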
Numbers without * were called inactive; ? = inconclusive; / = no result shown; [ ] = dose if it differs, or a comment. Unless noted, calls come from the whole dose curve; as a rule, active = well fitted curve in the direction sought with a large enough effect; inconclusive = small, poorly fitted or top-dose-only effect, or another doubt; inactive = no such curve, though single readings can be large; an effect the other way counts as inactive or inconclusive. Unless noted, % is set by controls: 0 for no effect and ±100 for the full control effect.

SMILES	IL-1B inflam inh	DT40 TDP1 no CPT	HT1080-NT tox	uPA surface inh	HT1080 IDH1KD tx	TDP1 cell CPT
CN(C)CCCN(C(=O)c1ccc(C(=O)c2ccccc2)cc1)c1nc2cc3c(cc2s1)OCCO3	-64*	-20%	?	-2%	?	-30%
O=C(Nc1nc2ccc(S(=O)(=O)N3CCCCC3)cc2s1)c1cccnc1	44	?	-10%	/	-13%	-13%
COCCCn1c(N)c(-c2nc3ccccc3n2C)c2nc3ccccc3nc21	?	23µM*	-4%[9.24 µM]	/	?	26µM*
CN1C2=NCCN2C(=O)c2cc(Cl)ccc21	-17	-28%	-3%	-2%	0%	6%
CCOC(=O)c1c(NC(=O)c2ccccc2C(=O)O)sc2c1CCCC2	-9	-1%	-2%	-3%	-4%	0%
O=C(Nc1cccc2[nH]c([C@H]3C[C@H](O)[C@@H](CO)O3)nc12)NC(c1ccccc1)c1ccccc1	-7	-10%	5%	/	3%	1%
Cc1nn(CC(=O)Nc2ccc3c(c2)OCO3)c(C)c1Cl	-15	-7%	-13%	-6%	0%	-1%
CCOC(=O)CC1C(=O)NCCN1S(=O)(=O)c1cccc(C(F)(F)F)c1 (configuration not stated)	18	9%	4%	-8%	6%	6%
O=C(NC(=S)N1CCN(C2CCCCC2)CC1)c1ccccc1	-2	-26%	2%	2%	12%	1%
CCOC(=O)C1CCCN(Cc2nc(N)nc(Nc3ccc(OC)cc3)n2)C1 (configuration not stated)	13	?	-12%	4%	-3%	29µM*
CC1CC(C)CN(C(=O)COC(=O)CCCN2C(=O)c3cccc4cccc(c34)C2=O)C1 (configuration not stated)	1	-26%	15%	1%	5%	6%
Clc1ccccc1CSc1nc(NCCc2ccccc2)c2ccccc2n1	/	13µM*	/	/	/	?
Nc1ccccc1-n1c(=O)n(Cc2ccccc2F)c(=O)c2[nH]cnc21	-6	21µM*	-1%	2%	0%	?
COCCn1c(SCC(=O)Nc2cccc(S(N)(=O)=O)c2)nc2cc(Cl)ccc2c1=O	-68*	18µM*	-9%	-1%	-23%	15µM*
CCN(C(=O)CSc1nc(-c2cccs2)nc2ccccc12)C1CCS(=O)(=O)C1 (configuration not stated)	-93*	?	-9%	0%	-7%	?
CC(C)(C)CC(=O)NC(=S)NCCc1ccccc1	49	-27%	?	/	10µM*	-5%
CCCCCCCCN1[C@@H](CC(=O)O)c2ccc(C(F)(F)F)cc2S1(=O)=O	2	?	-10%	-20%	-3%	?
O=C(CNc1cccc(S(=O)(=O)N2CCCC2)c1)Nc1cccc(Br)c1	-3	21µM*	-21%	-1%	-23%	?
COc1ccc(C)cc1N(CC(=O)NC1CCCC1)C(=O)Cn1nnc(-c2ccc(C)o2)n1	0	-23%	16%	-1%	11%	1%
CN(/N=C/c1ccc(O)cc1O)c1nc(-c2ccccc2)cc(-c2ccccc2)n1	-24	12µM*	?	-6%	?	21µM*
COc1ccc(N2CCN(C(=O)CSc3nc(C)cs3)CC2)cc1	-14	-10%	7%	-3%	1%	-22%
O=C(Nc1ncc(Cc2cccc(C(F)(F)F)c2)s1)c1ccc(-c2cccc([N+](=O)[O-])c2)o1	-13	?	?	2%	?	15µM*
Cc1nnc(NC(=O)c2ccc(S(=O)(=O)N3CCCCC3C)cc2)o1 (configuration not stated)	-10	-20%	-5%	1%	-14%	-22%
CC(C)Oc1ccc(C(=O)N2CCN(c3nc4c(F)cc(F)cc4s3)CC2)cc1	/	?	/	/	/	-27%
CCc1ccc(/C=C2\Oc3ccc(C(=O)OC)cc3C2=O)cc1	23	?	14%	1%	?	-13%
SMILES	IL-1B inflam inh	DT40 TDP1 no CPT	HT1080-NT tox	uPA surface inh	HT1080 IDH1KD tx	TDP1 cell CPT
Nc1nc(CCl)nc(Nc2ccc3ccccc3c2)n1	-99*	15µM*	2.1µM*	?	8.2µM*	12µM*
Cc1ccc(N=Nc2ccc(O)c3ncccc23)cc1C	103	2.3µM*	?	?	?	2.3µM*
Cc1cnc(C(=O)OCC(=O)c2c(N)n(CC(C)C)c(=O)n(C)c2=O)cn1	24	?	-6%	3%	-5%	-26%
Cc1ccc(NC(=O)COc2cccc(C)c2C)cc1S(=O)(=O)N1CCCCCC1	-30	18µM*	-3%	-4%	?	?
COCCCN(C(=S)Nc1cc(Cl)cc(Cl)c1)C(C)c1ccncc1 (configuration not stated)	-68*	?	0%	-18%	-13%	?
COc1ccc(NC(=O)c2ccco2)cc1NC(=O)c1ccccc1	1	?	0%	9%	1%	-23%
COc1ccc(S(=O)(=O)N(C)C[C@@H]2OCc3cnnn3CCCC(=O)N([C@@H](C)CO)C[C@@H]2C)cc1	-13	6%	17%	/	2%	0%
COC(=O)c1sccc1N/N=C/c1cccc(Oc2ccccc2)c1	-17	?	-23%	4%	?	?
CCC(C)NC(=O)c1sc2nc3n(c(=O)c2c1C)CCC3 (configuration not stated)	/	-8%	/	/	/	1%
O=C(CSc1nnc(SCc2cccc3ccccc23)s1)Nc1ccc(C(=O)O)cc1	13	21µM*	16%	4%	?	18µM*
CNc1nc(-c2ccccc2)c2sccc2n1	48	?	-4%	/	-15%	?
O=C(CCCSc1nc2ccccc2[nH]1)N1CCN(c2ccc([N+](=O)[O-])cc2)CC1	-24	8.2µM*	7%	-1%	3%	10µM*
CCn1nc(C)c(CNC(=O)c2cc(COc3ccccc3SC)on2)c1C	-12	?	-10%	-1%	-9%	21µM*
CC(NC(=O)Cc1ccccc1)C1COc2ccccc2O1 (configuration not stated)	2	0%	1%	-1%	14%	5%
C=CCNc1oc(/C=C/c2ccccc2)nc1C#N	-9	-14%	-2%	/	?	-6%
C/C=C\C=C\C(=O)N1CC2(CC(c3cccc(NC(=O)CC(c4ccccc4)c4ccccc4)c3)=NO2)C[C@H]1C(N)=O (some centres not stated)	-7	18µM*	-8%	1%	-5%	?

Source: PubChem
